Laboratory results taken from PubChem BioAssay AID1159580 (chemical genetic matrix, 2015).
The campaign covered roughly 5,500 compounds. About 2,000 (36%) were called active. Not shown: some 18% with an inconclusive outcome. Cut-off read from the data, not from the text of the source: active = normalized growth mostly below about 0.91 (no sharp cut-off); inconclusive = no clear call, values can overlap the other calls; inactive = mostly above about 0.92. Some of the results follow.

Assay: chemical genetic growth profiling, strain panel (AID 1159580);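 note: tested at 20 µM; growth read once vehicle control cultures reached saturation at 30 °C; 1 = growth at the plate median or of vehicle wells; lower values mean less growth of the strain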
Settings: growth OD

Measured: normalized growth

CCNc1nc(Cl)nc(NC(C)C)n1
inactive: S. cerevisiae deletion strains, locus YJR075W, strain HOC1, hits give low values 1.02 | S. cerevisiae deletion strains, locus YKL009W, strain mrt4, hits give low values 1.03 | S. cerevisiae deletion strains, locus YKL068W, hits give low values 1.02 | S. cerevisiae deletion strains, locus YKL085W, strain MDH1 (second series), hits give low values 1.02 | S. cerevisiae deletion strains, locus YKL085W, strain MDH1, hits give low values 1.02 | S. cerevisiae deletion strains, locus YKL160W, strain elf1, hits give low values 1 | S. cerevisiae deletion strains, locus YKL190W, strain CNB1, hits give low values 1.03 | S. cerevisiae deletion strains, locus YKR001C, strain vps1, hits give low values 1.03 | S. cerevisiae deletion strains, locus YKR026C, strain gcn3, hits give low values 0.991 | S. cerevisiae deletion strains, locus YKR091W, strain srl3, hits give low values 1.01 | S. cerevisiae deletion strains, locus YLL001W, strain dnm1, hits give low values 0.998 | S. cerevisiae deletion strains, locus YLL026W, hits give low values 1 | S. cerevisiae deletion strains, locus YLL041C, strain sdh2, hits give low values 1 | S. cerevisiae deletion strains, locus YLR027C, strain aat2, hits give low values 0.996 | S. cerevisiae deletion strains, locus YLR039C, strain RIC1, hits give low values 1.02 | S. cerevisiae deletion strains, locus YLR058C, strain SHM2, hits give low values 1.02 | S. cerevisiae deletion strains, locus YLR102C, strain apc9, hits give low values 1.02 | S. cerevisiae deletion strains, locus YLR113W, strain HOG1, hits give low values 0.993 | S. cerevisiae deletion strains, locus YLR221C, strain rsa3, hits give low values 1.01 | S. cerevisiae deletion strains, locus YLR258W, strain gsy2, hits give low values 1.01 | S. cerevisiae deletion strains, locus YLR262C, strain YPT6 (second series), hits give low values 1.01 | S. cerevisiae deletion strains, locus YLR262C, strain YPT6, hits give low values 1.04 | S. cerevisiae deletion strains, locus YLR268W, strain sec22, hits give low values 1.01 | S. cerevisiae deletion strains, locus YLR320W, strain mms22, hits give low values 1.01 | S. cerevisiae deletion strains, locus YLR330W, strain CHS5, hits give low values 1.02 | S. cerevisiae deletion strains, locus YLR342W, strain FKS1 (second series), hits give low values 1.01 | S. cerevisiae deletion strains, locus YLR342W, strain FKS1, hits give low values 1 | S. cerevisiae deletion strains, locus YLR357W, strain rsc2, hits give low values 0.991 | S. cerevisiae deletion strains, locus YLR370C, strain arc18, hits give low values 0.984 | S. cerevisiae deletion strains, locus YLR371W, strain rom2, hits give low values 1.02 | S. cerevisiae deletion strains, locus YLR384C, strain iki3, hits give low values 1.01 | S. cerevisiae deletion strains, locus YLR418C, strain cdc73, hits give low values 1.04 | S. cerevisiae deletion strains, locus YML016C, strain PPZ1, hits give low values 1.01 | S. cerevisiae deletion strains, locus YML032C, strain rad52, hits give low values 1.03 | S. cerevisiae deletion strains, locus YML120C, strain ndi1, hits give low values 1.02 | S. cerevisiae deletion strains, locus YML124C, strain tub3, hits give low values 1.02 | S. cerevisiae deletion strains, locus YMR058W, strain fet3, hits give low values 1.01 | S. cerevisiae deletion strains, locus YMR078C, strain ctf18, hits give low values 1.01 | S. cerevisiae deletion strains, locus YMR125W, strain sto1, hits give low values 0.977 | S. cerevisiae deletion strains, locus YMR129W, hits give low values 1 | S. cerevisiae deletion strains, locus YMR205C, strain PFK2, hits give low values 1.01 | S. cerevisiae deletion strains, locus YMR223W, strain ubp8, hits give low values 1.02 | S. cerevisiae deletion strains, locus YMR231W, strain pep5, hits give low values 0.996 | S. cerevisiae deletion strains, locus YMR263W, strain SAP30, hits give low values 1.03 | S. cerevisiae deletion strains, locus YMR307W, strain GAS1, hits give low values 1.09 | S. cerevisiae deletion strains, locus YNL067W, strain RPL9B, hits give low values 1.02 | S. cerevisiae deletion strains, locus YNL071W, strain lat1, hits give low values 1.01 | S. cerevisiae deletion strains, locus YNL128W, strain TEP1, hits give low values 1.02 | S. cerevisiae deletion strains, locus YNL153C, strain GIM3, hits give low values 1.01 | S. cerevisiae deletion strains, locus YNL183C, strain NPR1, hits give low values 0.97 | S. cerevisiae deletion strains, locus YNL209W, strain ssb2, hits give low values 1.01 | S. cerevisiae deletion strains, locus YNL233W, strain BNI4, hits give low values 0.98 | S. cerevisiae deletion strains, locus YNL248C, strain rpa49, hits give low values 0.994 | S. cerevisiae deletion strains, locus YNL250W, strain rad50, hits give low values 1.01 | S. cerevisiae deletion strains, locus YNL271C, strain bni1, hits give low values 1.02 | S. cerevisiae deletion strains, locus YNL298W, strain CLA4, hits give low values 1.02 | S. cerevisiae deletion strains, locus YNL307C, strain MCK1, hits give low values 1.02 | S. cerevisiae deletion strains, locus YNL322C, strain KRE1 (second series), hits give low values 1 | S. cerevisiae deletion strains, locus YNL322C, strain KRE1, hits give low values 1.02 | S. cerevisiae deletion strains, locus YNR049C, strain mso1, hits give low values 1 | S. cerevisiae deletion strains, locus YNR052C, strain pop2, hits give low values 1.04 | S. cerevisiae deletion strains, locus YOL006C, strain TOP1, hits give low values 1.04 | S. cerevisiae deletion strains, locus YOL012C, strain htz1 1.05 | S. cerevisiae deletion strains, locus YOL147C, strain pex11, hits give low values 1.01 | S. cerevisiae deletion strains, locus YOR001W, strain rrp6, hits give low values 0.998 | S. cerevisiae deletion strains, locus YOR061W, strain CKA2, hits give low values 1.02 | S. cerevisiae deletion strains, locus YOR069W, strain VPS5, hits give low values 1.01 | S. cerevisiae deletion strains, locus YOR070C, strain gyp1, hits give low values 1.01 | S. cerevisiae deletion strains, locus YOR080W, strain dia2, hits give low values 0.995 | S. cerevisiae deletion strains, locus YOR083W, strain WHI5, hits give low values 1 | S. cerevisiae deletion strains, locus YOR106W, strain vam3, hits give low values 1.04 | S. cerevisiae deletion strains, locus YOR136W, strain idh2, hits give low values 1.02 | S. cerevisiae deletion strains, locus YOR144C, strain elg1, hits give low values 1.02 | S. cerevisiae deletion strains, locus YOR184W, strain ser1, hits give low values 1.03 | S. cerevisiae deletion strains, locus YOR231W, strain MKK1, hits give low values 0.997 | S. cerevisiae deletion strains, locus YOR265W, strain rbl2, hits give low values 1 | S. cerevisiae deletion strains, locus YOR270C, strain vph1, hits give low values 0.975 | S. cerevisiae deletion strains, locus YOR290C, strain snf2, hits give low values 1.01 | S. cerevisiae deletion strains, locus YOR316C, strain cot1, hits give low values 1.03 | S. cerevisiae deletion strains, locus YPL051W, strain arl3, hits give low values 0.98 | S. cerevisiae deletion strains, locus YPL055C, strain LGE1, hits give low values 1.03 | S. cerevisiae deletion strains, locus YPL078C, strain atp4, hits give low values 0.977 | S. cerevisiae deletion strains, locus YPL106C, strain sse1, hits give low values 1.03 | S. cerevisiae deletion strains, locus YPL240C, strain hsp82, hits give low values 1.01 | S. cerevisiae deletion strains, locus YPL241C, strain CIN2, hits give low values 1.03 | S. cerevisiae deletion strains, locus YPL256C, strain CLN2, hits give low values 0.996 | S. cerevisiae deletion strains, locus YPR119W, strain clb2, hits give low values 1.01 | S. cerevisiae deletion strains, locus YPR141C, strain kar3, hits give low values 1.03 | S. cerevisiae deletion strains, locus YPR163C, strain tif3, hits give low values 1.03 | S. cerevisiae deletion strains, locus YPR167C, strain met16, hits give low values 1.02 | S. cerevisiae deletion strains, strain wtn01, hits give low values 1.02 | S. cerevisiae strains, strain wild type, hits give low values 1.02
